Structures can show the parent of a compound that is named as a salt.
System: HepG2-GM130-SQSTM1
Test: lowest phenotypically active concentration; higher = less potent
Conditions: treatment time: 24 h
In short: (§1)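 Two criteria together defined phenotypic activity: deviation and reproducibility. Deviation meant ≥3 of 4 wells beyond the 95th percentile of Euclidean distances in solvent control wells, and reproducibility meant a median replicate Pearson correlation above the 95th percentile of non-replicates. Wells had been treated for 24 h at 0.3, 1, 3 or 9 µM in fifteen gene-edited A549, HepG2 and WPMY1 reporter lines before live imaging.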

Row | Compound | lowest phenotypically active concentration
1 | C[C@]1(O)C[C@@H](c2nc(-c3ccc4ccc(-c5ccccc5)nc4c3)c3c(N)nccn32)C1 [linsitinib] | 9 µM
2 | O=C(O)C[C@H](O)C[C@H](O)/C=C/c1c(C2CC2)nc2ccccc2c1-c1ccc(F)cc1 [Pitavastatin calcium] | 1 µM
3 | NC(=O)c1cccc(-c2cc(Nc3ccc(OC(F)(F)F)cc3)ncn2)c1 | 9 µM
4 | NS(=O)(=O)c1nn2cc(-c3ccccc3)nc2s1 | 9 µM

System: HepG2-TP53BP1-CLTA
Test: as above
Conditions: treatment time: 24 h
In short: as §1

Row | Compound | lowest phenotypically active concentration
5 | CC/C(=C(\CC)c1ccc(O)c(CN(CC)CC)c1)c1ccc(O)c(CN(CC)CC)c1 | ≤ 0.3 µM
6 | CNCCC(Oc1ccc(C(F)(F)F)cc1)c1ccccc1 (configuration not stated) [fluoxetine] | 9 µM
7 | Cn1cc(C2=C(c3ccc(Cl)cc3Cl)C(=O)NC2=O)c2ccccc21 | ≤ 0.3 µM
8 | CC(C)COCC(CN(Cc1ccccc1)c1ccccc1)N1CCCC1 (configuration not stated) [bepridil] | 9 µM
9 | O=C(NOCC1CC1)c1ccc(F)c(F)c1Nc1ccc(I)cc1Cl | ≤ 0.3 µM
10 | COc1ccc(CCNCc2ccc(OCc3ccc(Cl)nc3)c(OC)c2)cc1OC [SBE 13 hydrochloride] | 9 µM
11 | N#C/C(=C(/N)Sc1ccc(N)cc1)c1ccccc1C(F)(F)F | 3 µM
12 | Cc1noc(C)c1Cn1cc(C#N)c2cc(Oc3ccc(NC(=O)[C@@H]4CCCN4)cc3)ccc21 | 9 µM
13 | CCCS(=O)(=O)Nc1ccc(F)c(C(=O)c2c[nH]c3ncc(Cl)cc23)c1F | 1 µM
14 | COc1c(C=O)c(O)cc2c1C(=O)c1ccccc1C2=O [Damnacanthal] | 9 µM
15 | C[C@H]1Oc2cc(cnc2N)-c2c(nn(C)c2C#N)CN(C)C(=O)c2ccc(F)cc21 | 3 µM
16 | CC(C)OC(=O)c1cc2c(OCC(O)CNC(C)(C)C)cccc2[nH]1 (configuration not stated) | 3 µM
17 | COc1ccccc1OCCNCC(O)COc1cccc2[nH]c3ccccc3c12 (configuration not stated) [Carvedilol] | 9 µM
18 | CCCCOc1cc(C(=O)NCCN(CC)CC)c2ccccc2n1 [cinchocaine] | 9 µM
19 | O=S(=O)(c1cccc2cnccc12)N1CCCNCC1 [fasudil] | 3 µM
20 | CSc1ccc2c(c1)N(CCC1CCCCN1C)c1ccccc1S2 (configuration not stated) [thioridazine] | 9 µM
21 | COc1cc(N2CCC(N)CC2)ccc1Nc1ncc(Cl)c(-c2c[nH]c3ccccc23)n1 | 3 µM
22 | Cc1noc(C)c1-c1ccc2c(c1)nc(CCc1ccc(OCCCN(C)C)cc1)n2CCN1CCOCC1 | 9 µM
23 | Cc1cc(Nc2ccc(NC(=O)c3ccc(Nc4ccnc5ccccc45)cc3)cc2)nc(N)n1 | 3 µM
24 | Cc1ccc(NC2=CC(=O)c3sc(C)nc3C2=O)cc1 [Ryuvidine] | 3 µM
25 | C[C@]1(O)C[C@@H](c2nc(-c3ccc4ccc(-c5ccccc5)nc4c3)c3c(N)nccn32)C1 [linsitinib] | 9 µM
26 | O=C(O)C[C@H](O)C[C@H](O)/C=C/c1c(C2CC2)nc2ccccc2c1-c1ccc(F)cc1 [Pitavastatin calcium] | 1 µM
27 | CN1[C@@H]2CC[C@H]1C[C@@H](OC(c1ccccc1)c1ccccc1)C2 [benztropine] | 9 µM

Source: the supplement of paper PMC7411054
